These results are taken from ChEMBL document CHEMBL2218924, “A broad activity screen in support of a chemogenomic map for kinase signalling research and drug discovery” (Biochem J, 2013).

Experiment [1] has as its target T1, Serine/threonine-protein kinase D2 (Homo sapiens) (UniProt Q9BZL6).
T1 sequence (whole entry): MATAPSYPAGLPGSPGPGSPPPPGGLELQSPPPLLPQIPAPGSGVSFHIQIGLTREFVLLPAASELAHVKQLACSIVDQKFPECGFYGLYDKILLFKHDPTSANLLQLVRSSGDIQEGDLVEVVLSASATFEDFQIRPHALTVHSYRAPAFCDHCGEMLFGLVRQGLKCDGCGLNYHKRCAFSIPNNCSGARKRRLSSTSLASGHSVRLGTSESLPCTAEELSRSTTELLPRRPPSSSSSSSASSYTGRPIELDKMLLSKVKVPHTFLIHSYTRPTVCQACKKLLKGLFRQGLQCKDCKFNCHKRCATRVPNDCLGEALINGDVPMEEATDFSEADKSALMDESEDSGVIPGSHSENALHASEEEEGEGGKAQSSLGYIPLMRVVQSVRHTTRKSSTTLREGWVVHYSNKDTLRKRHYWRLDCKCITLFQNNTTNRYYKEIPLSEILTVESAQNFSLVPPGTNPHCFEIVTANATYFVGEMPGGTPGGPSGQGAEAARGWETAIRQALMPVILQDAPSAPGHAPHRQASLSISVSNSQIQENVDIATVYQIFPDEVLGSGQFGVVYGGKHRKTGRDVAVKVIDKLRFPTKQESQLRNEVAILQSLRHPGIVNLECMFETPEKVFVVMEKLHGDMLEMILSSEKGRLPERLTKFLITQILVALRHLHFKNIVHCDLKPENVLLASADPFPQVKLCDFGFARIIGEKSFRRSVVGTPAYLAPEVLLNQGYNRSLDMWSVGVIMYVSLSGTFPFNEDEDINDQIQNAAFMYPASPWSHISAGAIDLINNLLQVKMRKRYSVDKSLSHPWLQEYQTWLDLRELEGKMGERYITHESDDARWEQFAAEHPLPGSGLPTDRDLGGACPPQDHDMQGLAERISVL
The following applies: at 1 µM.

Experiment [2] has as its target T1, Serine/threonine-protein kinase D2 (Homo sapiens). The following applies: at 10 µM.
The target of experiment [3] is T2, cGMP-dependent protein kinase 1 (Homo sapiens) (UniProt Q13976).
T2 sequence (whole entry): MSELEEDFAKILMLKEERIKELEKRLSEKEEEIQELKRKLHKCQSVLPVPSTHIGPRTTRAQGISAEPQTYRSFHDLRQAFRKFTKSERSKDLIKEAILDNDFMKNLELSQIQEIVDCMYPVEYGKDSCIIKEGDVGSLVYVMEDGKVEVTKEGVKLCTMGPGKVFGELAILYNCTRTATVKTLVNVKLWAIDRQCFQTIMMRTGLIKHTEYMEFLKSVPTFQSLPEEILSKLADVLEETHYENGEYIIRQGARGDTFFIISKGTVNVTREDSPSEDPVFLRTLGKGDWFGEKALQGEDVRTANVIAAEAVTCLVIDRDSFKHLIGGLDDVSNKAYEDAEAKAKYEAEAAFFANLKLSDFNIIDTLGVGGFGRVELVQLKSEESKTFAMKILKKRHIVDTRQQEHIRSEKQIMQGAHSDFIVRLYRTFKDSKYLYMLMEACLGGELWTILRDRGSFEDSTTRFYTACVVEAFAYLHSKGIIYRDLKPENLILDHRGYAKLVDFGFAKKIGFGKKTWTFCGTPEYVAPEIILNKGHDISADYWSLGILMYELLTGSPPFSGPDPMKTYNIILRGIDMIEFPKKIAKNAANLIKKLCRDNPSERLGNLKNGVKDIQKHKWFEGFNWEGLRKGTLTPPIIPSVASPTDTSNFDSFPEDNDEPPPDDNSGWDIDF
The following applies: at 1 µM.

Experiment [4] deals with T2, cGMP-dependent protein kinase 1 (Homo sapiens). The following applies: at 10 µM.
Experiment [5] has the same target. The following applies: at 1 µM. The source holds these as a separate data set.
The target is the same in experiment [6]. The settings on record: at 10 µM. The source holds these as a separate data set.
The target of experiment [7] is T3, MAP kinase-activated protein kinase 5 (Homo sapiens) (UniProt Q8IW41).
T3 sequence (whole entry): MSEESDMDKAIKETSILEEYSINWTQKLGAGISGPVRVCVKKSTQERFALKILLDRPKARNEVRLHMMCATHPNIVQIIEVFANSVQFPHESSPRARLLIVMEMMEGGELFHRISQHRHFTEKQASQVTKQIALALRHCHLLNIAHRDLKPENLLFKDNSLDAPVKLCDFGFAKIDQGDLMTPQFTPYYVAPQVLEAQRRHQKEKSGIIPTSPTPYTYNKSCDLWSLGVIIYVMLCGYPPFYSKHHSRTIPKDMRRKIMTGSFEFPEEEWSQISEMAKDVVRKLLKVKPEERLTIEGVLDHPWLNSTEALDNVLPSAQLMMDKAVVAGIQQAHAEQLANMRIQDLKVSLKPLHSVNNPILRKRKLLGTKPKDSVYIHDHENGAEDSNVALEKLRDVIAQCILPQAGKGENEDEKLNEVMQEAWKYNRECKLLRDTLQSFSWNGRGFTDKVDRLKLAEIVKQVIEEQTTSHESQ
The settings on record: at 1 µM.

The target in experiment [8] is T3, MAP kinase-activated protein kinase 5 (Homo sapiens). The following applies: at 10 µM.
For experiment [9], the target named is Serine/threonine-protein kinase N2 (Homo sapiens) (UniProt Q16513). The settings on record: at 1 µM.
Sequence of Serine/threonine-protein kinase N2 (Homo sapiens) (Q16513 whole entry, looked up): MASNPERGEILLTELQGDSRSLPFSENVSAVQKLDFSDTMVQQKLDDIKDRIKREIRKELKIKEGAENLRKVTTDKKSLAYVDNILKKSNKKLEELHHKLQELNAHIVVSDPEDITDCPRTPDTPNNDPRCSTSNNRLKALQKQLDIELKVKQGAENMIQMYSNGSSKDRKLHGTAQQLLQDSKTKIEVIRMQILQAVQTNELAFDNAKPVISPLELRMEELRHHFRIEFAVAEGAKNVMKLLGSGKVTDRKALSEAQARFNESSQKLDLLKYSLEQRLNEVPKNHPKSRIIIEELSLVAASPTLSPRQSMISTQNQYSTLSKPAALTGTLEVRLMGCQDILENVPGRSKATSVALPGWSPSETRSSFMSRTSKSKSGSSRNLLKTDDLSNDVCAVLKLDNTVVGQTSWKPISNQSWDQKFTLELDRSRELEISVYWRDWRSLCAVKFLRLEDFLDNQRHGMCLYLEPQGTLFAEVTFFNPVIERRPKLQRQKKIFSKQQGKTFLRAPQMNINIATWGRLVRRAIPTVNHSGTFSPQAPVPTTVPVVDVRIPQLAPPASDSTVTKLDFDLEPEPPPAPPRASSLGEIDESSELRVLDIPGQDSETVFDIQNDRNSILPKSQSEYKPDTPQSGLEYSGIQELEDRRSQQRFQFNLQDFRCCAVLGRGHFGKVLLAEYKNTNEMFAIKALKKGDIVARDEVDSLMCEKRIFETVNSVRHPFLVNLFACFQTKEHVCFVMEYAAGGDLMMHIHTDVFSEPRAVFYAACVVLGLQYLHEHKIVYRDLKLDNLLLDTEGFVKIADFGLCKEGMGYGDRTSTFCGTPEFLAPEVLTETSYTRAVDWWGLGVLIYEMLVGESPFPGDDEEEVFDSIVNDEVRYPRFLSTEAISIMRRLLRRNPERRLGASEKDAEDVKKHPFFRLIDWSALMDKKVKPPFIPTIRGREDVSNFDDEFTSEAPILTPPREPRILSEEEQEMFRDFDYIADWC
For experiment [10] the target is unchanged. The following applies: at 10 µM.

As to `CCn1cnc2c(Nc3cccc(Cl)c3)nc(N[C@@H]3CCCC[C@@H]3N)nc21`, the residual activity in [1] turned out to be 97%; in experiment [2], 96%; in [3], 92%; in experiment [4] it was 88%; in experiment [5] it was 89%; in experiment [6] it was 70%. Moreover, the residual activity in [7] worked out at 119%; in experiment [8], 124%; in experiment [9] it was 80%; in [10], 49%.

Turning to `O=c1[nH]c2ccccc2n1C1CCN(Cc2ccc(-c3nc4cc5[nH]cnc5cc4nc3-c3ccccc3)cc2)CC1`, the residual activity came out at 100% in [1]; 108% in experiment [2]; 108% in experiment [3]; 110% in experiment [4]; 86% in experiment [5]; 97% in experiment [6]. In addition, the residual activity came out at 75% in experiment [7], 37% in experiment [8], 112% in experiment [9] and 115% in [10].

On to `COc1ccc2c(c1)/C(=C/c1cnc[nH]1)C(=O)N2`, for which the residual activity is 97% in experiment [1]; 39% in [2]; 122% in [7]; 63% in [8]; 40% in experiment [10].

For `O=[N+]([O-])/C=C/c1ccc2c(c1)OCO2`, the residual activity in experiment [1] is 105%; in experiment [2], 105%; in [3], 107%; in [4] it was 106%; in [5] it was 101%; in experiment [6], 90%. The residual activity was 85% in experiment [7], 70% in experiment [8], 102% in experiment [9] and 107% in experiment [10].

Regarding `COc1cc(OC)c(/C=C2\C(=O)Nc3ccccc32)c(OC)c1`, the residual activity is 108% in experiment [1]; 105% in experiment [2]; 97% in experiment [3]; 108% in [4]; 83% in [5]; 73% in [6]. Further, the residual activity amounted to 99% in [9] and 87% in experiment [10].

For the compound `O=C1NC(=O)c2c1c1c3ccccc3n3c1c1c2c2ccccc2n1C1CCC3O1`, the residual activity turned out to be 92% in experiment [1]; 90% in experiment [2]; 84% in [3]; 73% in experiment [4]; 76% in [5]; 74% in experiment [6]. Moreover, the residual activity was 47% in [9] and 25% in [10].

`COc1ccc2c(c[n+](C)c3c4cc5c(cc4ccc23)OCO5)c1OC`: the residual activity in [4] came out at 92%; in [5], 92%; in experiment [6] it was 87%; in [7], 84%; in experiment [8] it was 52%; in experiment [10], 92%.

`CC(C)[C@H](CO)Nc1nc(Nc2cccc(Cl)c2)c2ncn(C(C)C)c2n1`: the residual activity is 102% in [7] and 59% in experiment [8].

Consider `CC(C)(C)c1cc(C=C(C#N)C#N)cc(Br)c1O`, for which the residual activity in experiment [1] worked out at 100%; in experiment [2] it was 105%; in experiment [3], 107%; in [5], 66%; in [6], 60%; in experiment [7] it was 107%. For the same compound, the values for the residual activity in experiment [8], in experiment [9] and in experiment [10] were 65%, 104% and 117%, respectively.

`C[S+]([O-])c1ccc(-c2nc(-c3ccc(F)cc3)c(-c3ccncc3)[nH]2)cc1` (stereo unspecified): the residual activity in experiment [1] came out at 105%; in experiment [2] it was 90%; in experiment [3], 101%; in experiment [4], 99%; in experiment [5] it was 125%; in experiment [6] it was 107%. For the same compound, the residual activity was found to be 145% in experiment [7], 104% in experiment [8], 103% in [9] and 107% in experiment [10].

Regarding `c1cc(-c2cnn3cc(-c4ccc(OCCN5CCCCC5)cc4)cnc23)ccn1`, the residual activity in experiment [3] was 73%; in experiment [4] it was 25%; in experiment [5], 66%; in experiment [6], 12%; in experiment [9], 47%; in experiment [10], 6%.

For `COc1cc2ncnc(Nc3ccc(OCc4ccccc4)cc3)c2cc1OC`, the residual activity turned out to be 98% in [1]; 98% in experiment [2]; 115% in experiment [3]; 125% in [4]; 72% in experiment [5]; 88% in experiment [6]. The residual activity amounted to 111% in experiment [7], 83% in [8], 109% in experiment [9] and 111% in [10].

Turning to `O=C1Nc2ccc3ncsc3c2/C1=C/c1c[nH]cn1`, the residual activity in experiment [1] amounted to 30%; in [2] it was 3%; in [3] it was 13%; in experiment [4] it was 2%; in [5], 7%; in [6], 1%. Besides, the residual activity worked out at 49% in [7], 18% in experiment [8], 4% in experiment [9] and 2% in experiment [10].

`CCc1nc(-c2ccc(OC)cc2)[nH]c1-c1ccncc1`: the figures for the residual activity in experiment [9] and in experiment [10] were 102% and 74%, respectively.

Consider `COC(=O)[C@@]1(O)C[C@H]2O[C@]1(C)n1c3ccccc3c3c4c(c5c6ccccc6n2c5c31)C(=O)NC4`, for which the residual activity was 2% in [1]; 0% in experiment [2]; 10% in experiment [3]; 1% in experiment [4]; 9% in experiment [5]; 2% in experiment [6]. The residual activity in experiment [7] was 19%; in experiment [8], 0%; in [9], 1%; in experiment [10], 1%.
